# Results published in the OligoGym collection.
# Target: KBTBD10
# Assay: pooled miR-30 sensor sort-seq; sequence = guide strand
# Conditions: shRNA
# Note: reference of the scale not given here.
row,Sequence,sensor-assay potency score (higher = more potent)
1,TAGCTCCTGAAGCATAACGTAT,-1.66
2,ATTGTCTAGCACTACCTCCTTT,-0.463
3,TTTTGCTGGGTAACAATGCTGG,-0.684
4,TAAGGTAGCATTCATTTTCCGT,-0.0345
5,TTGCTAGGCAACTAGCTCCTGA,-0.209
6,TATGTCATTGACTTCAGTGGGT,0.618
7,TGAAGCATAACGTATTTCCTTC,-0.295
8,TTGTCTAGCACTACCTCCTTTT,-0.574
9,TTGTACATTTTTTGTCATCTGT,-0.405
10,TTTATCATCCACCTCTCCCAGA,-0.692
11,TTGCATACAGAGATCCAGCCAG,-0.134
12,TTTGCCTGCAACTACATAGATT,-1.51

# Target: KBTBD12
# Assay: as above
# Conditions: shRNA
row,Sequence,sensor-assay potency score (higher = more potent)
1,TTCTTTGTTATGATTTACCCAT,-0.456
2,TATATTTTTGACACACACTGAA,0.336
3,TATGTCTTGATCTGATTCCTGA,0.119
4,TTGTCTTGACCTACACAGCCAA,-0.566
5,TAAATCTTCAGCTCCAATCTGC,0.302
6,TTATTCAGTAAATTCAAGCTAT,-0.287
7,TGGTCATCTAGCTACAACCTAC,-1.11
8,TTTAATAACACCGACACACTTT,0.48
9,TACAGCTGTACTGAATCGGTAC,-0.257
